Measured values from PubChem BioAssay (NCI).
Compounds without any hit were thinned out: in the full panel of roughly 79,000, 15% have a hit. A number with no mark means an inactive call. Active and inactive are the calls of the source. Rule as the data show it: active = growth inhibition above about 70%; inactive = the rest.

What was measured:
[1] = NCI Yeast Anticancer Drug Screen. Data for the rad50 strain (AID 155);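 also: 0% = growth of vehicle-only cultures of the same strain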; conditions: S. cerevisiae rad50 strain growth inhibition, active compounds read high
Summary of the method: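 Vehicle-treated cultures provide the reference for the growth inhibition reported for compound-exposed, repair-deficient yeast.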

[2] = NCI Yeast Anticancer Drug Screen. Data for the mec2-1 strain (AID 157); conditions: S. cerevisiae mec2-1 strain, active compounds read high
Summary of the method: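 Test agents were screened against the mec2-1 yeast strain, with defined DNA repair or cell cycle alteration. Growth was scored as inhibition against vehicle-only controls.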

[3] = NCI Yeast Anticancer Drug Screen. Data for the sgs1 mgt1 strain (AID 161);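 also: 0% = growth of cultures given vehicle only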; conditions: S. cerevisiae sgs1 mgt1 strain, active compounds read high
Summary of the method: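 Mutant yeast exposed to compound; growth scored against vehicle-only wells.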

[4] = NCI Yeast Anticancer Drug Screen. Data for the cln2 rad14 strain (AID 165);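 also: 0% = growth equal to vehicle treated cultures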; conditions: S. cerevisiae cln2 rad14 strain, active compounds read high
Summary of the method: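 Growth of compound-exposed yeast (cln2 rad14 genotype) measured and expressed as inhibition relative to vehicle.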

[5] = NCI Yeast Anticancer Drug Screen. Data for the bub3 strain (AID 167); conditions: S. cerevisiae bub3 mutant strain, active compounds read high
Summary of the method: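 Mutant yeast screening strain plus compound; vehicle-treated cultures serve as the 0% inhibition reference.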

[6] = NCI Yeast Anticancer Drug Screen. Data for the mlh1 rad18 strain (AID 175); conditions: S. cerevisiae mlh1 rad18 strain growth inhibition, active compounds read high
Summary of the method: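 In this whole-cell yeast screen, a strain with altered DNA damage repair is challenged with compound, and its growth is measured against matched vehicle-treated controls.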

[7] = at 5.0 µM (retest, dose inferred, filed as 0.5)
[8] = at 50.0 µM (retest, dose inferred, filed as 5.0)

| Structure (SMILES) | growth inhibition [1, 7] | growth inhibition [1, 8] | growth inhibition ([1]; at 50.0 µM) | growth inhibition [2, 7] | growth inhibition [2, 8] | growth inhibition ([2]; at 50.0 µM) | growth inhibition [3, 7] | growth inhibition [3, 8] | growth inhibition ([3]; at 50.0 µM) | growth inhibition [4, 7] | growth inhibition [4, 8] | growth inhibition ([4]; at 50.0 µM) | growth inhibition [5, 7] | growth inhibition [5, 8] | growth inhibition ([5]; at 50.0 µM) | growth inhibition [6, 7] | growth inhibition [6, 8] | growth inhibition ([6]; at 50.0 µM) |
| --- | --- | --- | --- | --- | --- | --- | --- | --- | --- | --- | --- | --- | --- | --- | --- | --- | --- | --- |
| CCCCCCCCCCCCCC(=O)NO | 97% (active) | 97% (active) | 89.2% (active) | 99% (active) | 98% (active) | 91.3% (active) | 99% (active) | 98% (active) | 92.8% (active) | 89% (active) | 96% (active) | 88.2% (active) | 99% (active) | 98% (active) | 90.2% (active) | 99% (active) | 97% (active) | 89.1% (active) |
| Cc1cc(NC(=S)SCc2ccc(Cl)cc2)ccc1Br | 35% | 98% (active) | 91.3% (active) | 26% | 99% (active) | 92.7% (active) | 47% | 99% (active) | 91.3% (active) | 37% | 99% (active) | 88.8% (active) | 55% | 100% (active) | 91.2% (active) | 25% | 99% (active) | 91.2% (active) |
| O=[N+]([O-])c1c(O)cccc1O | 45% | 98% (active) | 99% (active) | 17% | 99% (active) | 99.2% (active) | 29% | 99% (active) | 99.2% (active) | 24% | 99% (active) | 98% (active) | 14% | 99% (active) | 98.9% (active) | 36% | 99% (active) | 98.5% (active) |
| O=Cc1[nH]c(=S)[nH]c(=O)c1CCCc1ccccc1 | -15% | 79% (active) | 95.8% (active) | -7% | 90% (active) | 78.2% (active) | 15% | 97% (active) | 98.5% (active) | 17% | 92% (active) | 82.3% (active) | 5% | 95% (active) | 85% (active) | 11% | 97% (active) | 98.2% (active) |
| C/C(=N/NC(=O)Nc1ccc(N=Nc2ccccc2)cc1)c1ccccn1 | -15% | -12% | 15.2% | -7% | -5% | -10.9% | 0% | 19% | 24.8% | 33% | -16% | -4.4% | 3% | 43% | 16.4% | -9% | 15% | 28.1% |
| C[n+]1cc2c3ccccc3ccc2c2ccccc21 | 37% | 79% (active) | 59.3% | 37% | 69% | 53.2% | 32% | 66% | 75.2% (active) | 26% | 45% | 56% | 7% | 57% | 47% | 39% | 83% (active) | 40.3% |
| CCOc1nc(N)nc(C)c1N=Nc1ccc(Br)cc1 | 9% | 90% (active) | 70.2% (active) | 0% | 32% | 2.6% | 4% | 72% (active) | 22.2% | 4% | 30% | -9.65% | 4% | 88% (active) | 75.9% (active) | 17% | 98% (active) | 35.1% |
| COc1ccc(/C=C(\C(=O)c2ccc(O)cc2)c2ccccc2)cc1OC | -5% | 97% (active) | 98.5% (active) | -9% | 97% (active) | 98% (active) | 2% | 98% (active) | 96.2% (active) | -5% | 99% (active) | 93.7% (active) | -4% | 98% (active) | 97.1% (active) | 0% | 99% (active) | 97.5% (active) |
| C(#Cc1ccccc1)Sc1ccccc1 | 6% | 4% | 12.9% | -9% | 14% | 31.1% | 1% | 18% | 65.7% | 6% | 6% | 23.1% | 29% | 9% | -30.8% | 4% | 11% | 56.4% |
| ICCCCCCCCCC[n+]1ccc2ccccc2c1 | 32% | 98% (active) | 88.9% (active) | 89% (active) | 99% (active) | 89.8% (active) | 52% | 99% (active) | 89.3% (active) | 42% | 99% (active) | 85.4% (active) | 78% (active) | 99% (active) | 92.7% (active) | 28% | 96% (active) | 90.5% (active) |
